Assay results: PubChem BioAssay (NCI)
This is part of a sample that, as a whole, favours compounds with a hit. Of some 83,000 tested, about 20% had one in any assay.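 Treatment: one concentration, 48 hours, 96-well format. Scoring: percent growth, with anything below 10 considered active.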 Values without a mark were called inactive. The source made the active and inactive calls.

Key:
Experiment in all cases: NCI-60 one-dose screen, 48 h (100 = growth as untreated, 0 = no growth, -100 = all killed)
Conditions in all cases: 10 µM unless noted
NCI-H23 lung = test system: NCI-H23 lung
NCI-H226 lung = test system: NCI-H226 lung
NCI-H322M lung = test system: NCI-H322M lung
HOP-62 NSCLC = test system: HOP-62 NSCLC
NCI-H460 lung = test system: NCI-H460 lung
HOP-92 NSCLC = test system: HOP-92 NSCLC
NCI-H522 lung = test system: NCI-H522 lung
A549/ATCC NSCLC = test system: A549/ATCC NSCLC
786-0 renal = test system: 786-0 renal
COLO 205 colon = test system: COLO 205 colon
DU-145 prostate = test system: DU-145 prostate
K-562 leukemia = test system: K-562 leukemia
MALME-3M melanoma = test system: MALME-3M melanoma
MDA-MB-231 breast = test system: MDA-MB-231 breast
RXF 393 renal = test system: RXF 393 renal
SF-268 CNS = test system: SF-268 CNS
SF-295 CNS = test system: SF-295 CNS
SF-539 CNS = test system: SF-539 CNS
UACC-257 melanoma = test system: UACC-257 melanoma
M14 melanoma = test system: M14 melanoma

SMILES	growth (NCI-H23 lung)	growth (NCI-H226 lung) [%]	growth (NCI-H322M lung) [%]	growth (HOP-62 NSCLC) [%]	growth (NCI-H460 lung)	growth (HOP-92 NSCLC)	growth (NCI-H522 lung)	growth (A549/ATCC NSCLC)	growth (786-0 renal)	growth (COLO 205 colon)	growth (DU-145 prostate) [%]	growth (K-562 leukemia)	growth (MALME-3M melanoma)	growth (MDA-MB-231 breast)	growth (RXF 393 renal)	growth (SF-268 CNS) [%]	growth (SF-295 CNS)	growth (SF-539 CNS)	growth (UACC-257 melanoma) [%]	growth (M14 melanoma)
COc1cc(/C=C/C(=O)c2ccccc2)ccc1Oc1nc(Nc2ccc(F)cc2)nc(N(C)C)n1	46.6%	43	61.2	78.4	18.1%	28.7%	29.6%	52.8%	39.6%	36.2%	53.7	6.43% (active)	41.5%	-4.47% (active)	39.4%	42.3	26.5%	-8.58% (active)	21.9	38.7%
COc1cc2c(c(OC)c1OC)C(=O)CC(c1cccc(NC(=O)c3cccc(NC(=O)[C@H](C)NC(=O)OC(C)(C)C)c3)c1)O2 (stereo not given in full)	70.4%	53.1	105	73.6	76.1%	74.4%	21%	59.9%	86.4%	81.8%	61.7	40.7%	70.3%	69%	90%	53.6	65.9%	85.2%	77	76%
C=C1CCC2C3(C)COC(c4ccc(F)cc4)OC3CCC2(C)C1CC(O)C1=CCOC1=O (stereo not given)	51.2%	58	82.1	81.7	93.8%	45.9%	-28.2% (active)	59.6%	19.4%	22.8%	59.3	15.2%	63.2%	53.5%	35.7%	103	64.7%	56.3%	57.9	24.7%
OCNc1ccc(-n2cnc3cc(-c4ccc(O)cc4)ccc32)cc1C(F)(F)F	27%	51	46.3	34.9	9.72% (active)	65.1%	-15.7% (active)	22.4%	22.7%	43.5%	28.6	17.2%	26.6%	38.6%	47.5%	24.7	4.48% (active)	23.5%	58.4	11.9%
COc1cc(C2CC(c3cc(OC)c(OC)c(OC)c3)=NN2c2ccccc2)ccc1OCc1ccc(C)cc1 (stereo not given)	101%	80.2	102	99.6	99.3%	111%	82.3%	102%	102%	119%	100	92.8%	95.3%	102%	101%	87.6	108%	95.7%	101	97.8%
Cc1ccccc1[C@H]1C(C(=O)c2ccc(Cl)cc2)C2(N[C@@H]1c1ccccc1)C(=O)Nc1ccc(Br)cc12 (stereo not given in full)	-3.76% (active)	25.5	39.4	31.6	3.51% (active)	-21.3% (active)	-17.6% (active)	2.73% (active)	-40.5% (active)	-34.5% (active)	15	1.41% (active)	45.1%	-19.8% (active)	-29% (active)	31	19.3%	36.9%	37.3	1.39% (active)
CCC(C)(C)c1ccc(OCCCCCCN2CCN(c3ccncc3)CC2)cc1	1.24% (active)	35.6	47.6	35.1	-29.7% (active)	-27.8% (active)	8.93% (active)	32.8%	-79% (active)	-84.4% (active)	35.5	-24.8% (active)	-94.7% (active)	-77.6% (active)	-62.5% (active)	50.5	-78% (active)	-72.4% (active)	18.4	-68.7% (active)
O=S(=O)(Nc1cccc(-n2cnc3cc(-c4ccc(O)cc4)ccc32)c1)C1CC1	38.5%	19.3	55.3	44.1	15.8%	87.9%	14.4%	37.7%	40.1%	25.8%	27.5	8.55% (active)	46.1%	42.4%	4.76% (active)	31.9	11.9%	-11.6% (active)	68.4	29.7%
